PubChem BioAssay (EPA / NIEHS)
Results filed as inconclusive are left out. Active and inactive are the calls of the source. Rule for the calls, unless noted: active = hit-call score of the fitted dose curve at least 0.9, where 1 is the maximum; inactive = score below 0.9.

Key:
[1] = target: Glucocorticoid receptor (Homo sapiens) (UniProt P04150); experiment: ATG_GR_TRANS: Attagene TRANS-FACTORIAL HepG2 Assay for human Glucocorticoid Receptor (GR) (AID 2282978; active = hit-call score of the fitted dose curve at least 0.9, where 1 is the maximum;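 note: activators score as hits since higher reporter transcript over DMSO is fitted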); settings: HepG2 Attagene TRANS GR reporter, mRNA transcription
Sequence of Glucocorticoid receptor (Homo sapiens) (P04150 whole entry, looked up, the tested form may be a part): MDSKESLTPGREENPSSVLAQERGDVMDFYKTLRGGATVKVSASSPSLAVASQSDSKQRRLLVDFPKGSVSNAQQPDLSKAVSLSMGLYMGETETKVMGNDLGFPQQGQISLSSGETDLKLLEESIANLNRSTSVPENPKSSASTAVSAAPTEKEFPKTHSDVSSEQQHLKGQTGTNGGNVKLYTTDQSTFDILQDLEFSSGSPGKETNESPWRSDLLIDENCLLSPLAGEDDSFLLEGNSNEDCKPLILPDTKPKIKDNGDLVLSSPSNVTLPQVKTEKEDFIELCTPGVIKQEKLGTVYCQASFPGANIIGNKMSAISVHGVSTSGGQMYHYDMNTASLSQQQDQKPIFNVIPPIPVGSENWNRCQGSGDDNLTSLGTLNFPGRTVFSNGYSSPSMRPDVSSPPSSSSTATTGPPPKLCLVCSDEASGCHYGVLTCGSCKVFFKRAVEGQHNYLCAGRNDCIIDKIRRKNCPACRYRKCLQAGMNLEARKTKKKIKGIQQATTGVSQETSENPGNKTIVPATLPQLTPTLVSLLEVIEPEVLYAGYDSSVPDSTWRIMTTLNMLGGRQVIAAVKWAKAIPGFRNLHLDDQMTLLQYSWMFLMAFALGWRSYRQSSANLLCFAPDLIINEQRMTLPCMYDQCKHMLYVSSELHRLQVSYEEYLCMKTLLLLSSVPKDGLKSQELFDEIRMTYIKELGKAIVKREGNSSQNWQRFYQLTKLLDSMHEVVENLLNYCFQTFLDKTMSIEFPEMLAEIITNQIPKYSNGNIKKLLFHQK
In short: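 HepG2 transient transfection, multiple reporter units, GAL4-UAS under NR-GAL4 chimera control. 24 h treatment. Reporter mRNA by RT-PCR/CE fluorescence, DMSO as negative control.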

[2] = target: Oxysterols receptor LXR-beta (Homo sapiens) (UniProt P55055); experiment: ATG_LXRb_TRANS: Attagene TRANS-FACTORIAL HepG2 Assay for human Liver X Receptor beta (LXRb) (AID 2282981; active = hit-call score of the fitted dose curve at least 0.9, where 1 is the maximum); settings: HepG2 Attagene TRANS GAL4-LXRb reporter, mRNA
Sequence of Oxysterols receptor LXR-beta (Homo sapiens) (P55055 whole entry, looked up, the tested form may be a part): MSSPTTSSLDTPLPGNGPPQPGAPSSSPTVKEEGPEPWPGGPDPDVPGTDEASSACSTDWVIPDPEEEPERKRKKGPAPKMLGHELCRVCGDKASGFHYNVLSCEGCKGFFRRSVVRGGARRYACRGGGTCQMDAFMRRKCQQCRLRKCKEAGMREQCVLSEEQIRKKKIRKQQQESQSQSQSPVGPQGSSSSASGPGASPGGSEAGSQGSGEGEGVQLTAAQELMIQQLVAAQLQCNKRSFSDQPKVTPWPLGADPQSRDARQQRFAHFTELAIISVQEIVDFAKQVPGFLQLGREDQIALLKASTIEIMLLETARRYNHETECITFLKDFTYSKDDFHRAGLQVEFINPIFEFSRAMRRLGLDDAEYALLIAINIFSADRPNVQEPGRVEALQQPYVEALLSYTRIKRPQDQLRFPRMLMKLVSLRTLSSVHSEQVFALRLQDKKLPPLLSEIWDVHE
In short: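 In this TRANS format, exogenous chimeric NR-Gal4 protein activity, not endogenous factors, drives reporter expression in transfected human HepG2 cells. Exposure lasted 24 h; reporter mRNA was read by fluorescent capillary electrophoresis.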

[3] = ATG_M_06_TRANS: Attagene TRANS-FACTORIAL HepG2 Assay for M06 Transcription Factor (Internal Marker) (AID 2282983; active = hit-call score of the fitted dose curve at least 0.9, where 1 is the maximum); settings: HepG2 Attagene TRANS M06 internal marker reporter
In short: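 Measured by capillary electrophoresis of fluorescently labelled RT-PCR products, this endpoint reflects reporter mRNA in HepG2 cells harbouring exogenous NR-GAL4 reporter constructs after 24 h exposure, with DMSO as baseline.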

[4] = ATG_M_32_TRANS: Attagene TRANS-FACTORIAL HepG2 Assay for M32 Transcription Factor (Internal Marker) (AID 2282984; active = hit-call score of the fitted dose curve at least 0.9, where 1 is the maximum;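 note: transcript level of a background control reporter unit measured by RT-PCR and capillary electrophoresis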); settings: HepG2 Attagene TRANS M32 internal marker reporter
In short: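 Human hepatoma HepG2, transient MRTU transfection, 24 h treatment. RNA → RT-PCR → fluorescent primer extension → HpaI digest (2 h, 37 C) → CE. Positive-direction fit vs DMSO.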

[5] = target: Nuclear receptor subfamily 4 group A member 2 (Homo sapiens) (UniProt P43354); experiment: ATG_NURR1_TRANS: Attagene TRANS-FACTORIAL HepG2 Assay for human Nuclear Receptor Related Protein 1 (NURR1) (AID 2282985; active = hit-call score of the fitted dose curve at least 0.9, where 1 is the maximum); settings: HepG2 Attagene TRANS reporter, mRNA readout
Sequence of Nuclear receptor subfamily 4 group A member 2 (Homo sapiens) (P43354 whole entry, looked up): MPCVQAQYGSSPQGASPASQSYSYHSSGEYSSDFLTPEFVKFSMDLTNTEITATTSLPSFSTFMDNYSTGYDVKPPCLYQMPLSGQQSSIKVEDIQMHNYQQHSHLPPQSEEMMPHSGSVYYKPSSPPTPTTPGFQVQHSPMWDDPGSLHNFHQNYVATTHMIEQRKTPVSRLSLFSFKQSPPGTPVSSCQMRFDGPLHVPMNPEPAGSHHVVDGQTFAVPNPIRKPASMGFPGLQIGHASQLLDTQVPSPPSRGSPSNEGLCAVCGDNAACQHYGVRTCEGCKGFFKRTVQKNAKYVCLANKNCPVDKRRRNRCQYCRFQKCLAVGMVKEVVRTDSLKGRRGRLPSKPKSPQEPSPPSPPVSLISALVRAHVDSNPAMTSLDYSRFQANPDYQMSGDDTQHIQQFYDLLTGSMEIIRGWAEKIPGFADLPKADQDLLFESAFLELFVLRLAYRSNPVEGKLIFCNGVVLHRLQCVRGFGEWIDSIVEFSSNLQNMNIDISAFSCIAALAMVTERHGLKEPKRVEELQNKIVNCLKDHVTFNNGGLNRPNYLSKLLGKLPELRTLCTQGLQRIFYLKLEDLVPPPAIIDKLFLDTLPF
In short: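 After 24 h chemical dosing, total RNA from transiently transfected HepG2 cells was reverse-transcribed and reporter cDNA PCR-amplified, FAM-labelled and analysed by capillary electrophoresis. Activity fitted in positive direction, DMSO as negative control.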

[6] = target: Transcriptional activator Myb (Homo sapiens) (UniProt P10242); experiment: ATG_Myb_CIS: Attagene CIS-FACTORIAL HepG2 Assay for human Myeloblastosis (Myb) Proto-Oncogene Transcription Factor (AID 2282986); settings: HepG2 Attagene CIS-FACTORIAL Myb reporter transcription; actives raise or lower the signal
Sequence of Transcriptional activator Myb (Homo sapiens) (P10242 whole entry, looked up): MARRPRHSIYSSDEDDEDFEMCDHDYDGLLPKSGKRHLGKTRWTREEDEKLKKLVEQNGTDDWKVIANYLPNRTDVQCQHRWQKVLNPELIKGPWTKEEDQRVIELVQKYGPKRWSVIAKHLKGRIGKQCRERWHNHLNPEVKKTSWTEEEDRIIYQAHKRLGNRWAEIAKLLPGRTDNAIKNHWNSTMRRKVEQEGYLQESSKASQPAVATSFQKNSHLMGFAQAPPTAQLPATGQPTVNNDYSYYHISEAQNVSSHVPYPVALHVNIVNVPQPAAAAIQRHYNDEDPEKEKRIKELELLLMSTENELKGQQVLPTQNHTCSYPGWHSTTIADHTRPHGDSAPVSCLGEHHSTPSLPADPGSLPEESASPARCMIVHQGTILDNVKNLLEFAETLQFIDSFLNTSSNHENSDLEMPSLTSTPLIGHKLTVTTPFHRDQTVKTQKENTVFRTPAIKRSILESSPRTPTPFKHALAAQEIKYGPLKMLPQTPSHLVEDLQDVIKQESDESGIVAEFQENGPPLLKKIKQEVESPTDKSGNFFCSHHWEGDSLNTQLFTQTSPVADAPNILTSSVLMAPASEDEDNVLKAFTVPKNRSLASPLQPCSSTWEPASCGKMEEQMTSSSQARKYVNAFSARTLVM
In short: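 Multiplexed cis-reporter system in HepG2: transient transfection, 24 h treatment, mRNA readout by RT-PCR and capillary electrophoresis. Both increases and decreases are scored versus DMSO negative control.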

[7] = target: Nuclear respiratory factor 1 (Homo sapiens) (UniProt Q16656); experiment: ATG_NRF1_CIS: Attagene CIS-FACTORIAL HepG2 Assay for human Nuclear Respiratory Factor 1 (NRF1) Orphan Gene (AID 2282987); settings: HepG2 NRF1 cis-element reporter, Attagene multiplex; actives raise or lower the signal
Sequence of Nuclear respiratory factor 1 (Homo sapiens) (Q16656 whole entry, looked up): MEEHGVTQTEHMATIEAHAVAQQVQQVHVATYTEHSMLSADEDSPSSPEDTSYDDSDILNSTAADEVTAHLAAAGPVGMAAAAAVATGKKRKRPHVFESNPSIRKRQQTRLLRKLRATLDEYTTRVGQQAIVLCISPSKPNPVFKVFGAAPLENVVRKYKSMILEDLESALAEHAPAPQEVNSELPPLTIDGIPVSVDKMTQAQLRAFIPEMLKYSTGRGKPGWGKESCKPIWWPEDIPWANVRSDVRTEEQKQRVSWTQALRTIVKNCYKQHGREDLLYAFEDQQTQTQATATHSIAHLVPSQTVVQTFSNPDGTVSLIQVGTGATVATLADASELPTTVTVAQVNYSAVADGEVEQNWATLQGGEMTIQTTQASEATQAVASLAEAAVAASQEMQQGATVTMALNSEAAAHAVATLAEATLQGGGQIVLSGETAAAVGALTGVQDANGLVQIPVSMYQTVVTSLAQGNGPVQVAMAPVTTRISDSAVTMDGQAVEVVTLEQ
In short: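 Endogenous factor activity was captured via cis-element-driven reporter transcripts in HepG2 cells. Following 24 h chemical treatment, transcripts were quantified by RT-PCR and capillary electrophoresis.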

[8] = ATG_NFI_CIS: Attagene CIS-FACTORIAL HepG2 Assay for human Nuclear Factor I (NFI) (AID 2282989); settings: HepG2 cis-regulatory reporter, NFI response element transcription; actives raise or lower the signal
In short: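 HepG2, transient MRTU, 24 h exposure; RNA→cDNA→PCR→FAM label→HpaI→CE fluorescence. Bidirectional fit, DMSO = baseline.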

[9] = target: Myc proto-oncogene protein (Homo sapiens) (UniProt P01106); experiment: ATG_Myc_CIS: Attagene CIS-FACTORIAL HepG2 Assay for human Myelocytomatosis (Myc) Proto-Oncogene Transcription Factor (AID 2282990); settings: HepG2, Attagene cis-reporter transcription factor activity; actives raise or lower the signal
Sequence of Myc proto-oncogene protein (Homo sapiens) (P01106 whole entry, looked up): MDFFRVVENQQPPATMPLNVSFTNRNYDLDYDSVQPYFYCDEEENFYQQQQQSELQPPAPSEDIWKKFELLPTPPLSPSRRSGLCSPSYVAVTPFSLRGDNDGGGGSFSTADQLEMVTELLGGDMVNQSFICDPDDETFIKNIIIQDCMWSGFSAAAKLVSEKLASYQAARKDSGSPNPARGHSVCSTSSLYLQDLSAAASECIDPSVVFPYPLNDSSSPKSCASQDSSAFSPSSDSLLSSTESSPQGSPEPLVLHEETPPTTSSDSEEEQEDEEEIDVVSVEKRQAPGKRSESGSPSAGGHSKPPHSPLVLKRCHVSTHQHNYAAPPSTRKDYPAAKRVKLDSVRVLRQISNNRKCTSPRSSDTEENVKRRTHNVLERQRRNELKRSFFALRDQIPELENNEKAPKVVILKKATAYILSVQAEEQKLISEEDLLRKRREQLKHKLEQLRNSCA
In short: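 DMSO-normalised, bidirectionally fitted reporter mRNA signal. HepG2 cells transfected with cis reporter constructs, treated 24 h; transcripts detected by RT-PCR, 6-FAM primer extension and CE.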

[10] = ATG_NRF2_ARE_CIS: Attagene CIS-FACTORIAL HepG2 Assay for human Nuclear Factor Erythroid 2 Related Factor 2 (NFR2) response to Antioxidant Response Elements (ARE) (AID 2282992); settings: HepG2 Attagene ARE/NRF2 reporter, transcription factor activity; actives raise or lower the signal;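 for AC50: reporter mRNA level measured by RT-PCR and capillary electrophoresis fluorescence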
In short: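 Transient MRTU transfection of HepG2; 24 h compound exposure; TriZol RNA, RT with oligo(dT), PCR, 6-FAM primer extension, HpaI cut, CE. Bidirectional fit vs DMSO.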

[11] = ATG_Oct_MLP_CIS: Attagene CIS-FACTORIAL HepG2 Assay for human Octamer-Binding Transcription Factor (Oct) (AID 2282993); settings: HepG2 Attagene cis-factorial Oct reporter, mRNA; actives raise or lower the signal
In short: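 Multiplexed cis-reporter assay in human liver HepG2 cells, 24 h incubation. Reporter RNA amplified and labelled, then resolved by capillary electrophoresis; DMSO serves as negative control and baseline.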

[12] = target: Cellular tumor antigen p53 (Homo sapiens) (UniProt P04637); experiment: ATG_p53_CIS: Attagene CIS-FACTORIAL HepG2 Assay for human p53 Transcription Factor (AID 2282994); settings: HepG2 p53 cis-element reporter, Attagene mRNA; actives raise or lower the signal
Sequence of Cellular tumor antigen p53 (Homo sapiens) (P04637 whole entry, looked up): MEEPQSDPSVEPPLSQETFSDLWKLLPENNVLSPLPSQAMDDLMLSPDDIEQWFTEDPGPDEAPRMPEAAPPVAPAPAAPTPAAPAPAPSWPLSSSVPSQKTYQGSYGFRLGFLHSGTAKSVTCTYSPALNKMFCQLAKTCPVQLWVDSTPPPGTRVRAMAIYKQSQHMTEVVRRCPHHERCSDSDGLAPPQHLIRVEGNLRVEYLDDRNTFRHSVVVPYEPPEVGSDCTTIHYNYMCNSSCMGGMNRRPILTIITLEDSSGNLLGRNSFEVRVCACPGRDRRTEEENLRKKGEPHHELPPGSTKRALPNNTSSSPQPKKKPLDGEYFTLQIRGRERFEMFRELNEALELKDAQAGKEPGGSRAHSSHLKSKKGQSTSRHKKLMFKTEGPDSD
In short: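 HepG2, transient MRTU transfection (cis promoter elements, endogenous TFs); 24 h dosing; RNA isolation, RT-PCR, 6-FAM primer extension, HpaI digest, CE fluorescence; bidirectional fit vs DMSO.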

[13] = target: Hepatocyte nuclear factor 4-alpha (Homo sapiens) (UniProt P41235); experiment: ATG_HNF4a_TRANS: Attagene TRANS-FACTORIAL HepG2 Assay for human Hepatocyte Nuclear Factor 4 alpha (HNF4a) (AID 2282982; active = hit-call score of the fitted dose curve at least 0.9, where 1 is the maximum); settings: HepG2 HNF4a transactivation reporter, mRNA readout
Sequence of Hepatocyte nuclear factor 4-alpha (Homo sapiens) (P41235 whole entry, looked up, the tested form may be a part): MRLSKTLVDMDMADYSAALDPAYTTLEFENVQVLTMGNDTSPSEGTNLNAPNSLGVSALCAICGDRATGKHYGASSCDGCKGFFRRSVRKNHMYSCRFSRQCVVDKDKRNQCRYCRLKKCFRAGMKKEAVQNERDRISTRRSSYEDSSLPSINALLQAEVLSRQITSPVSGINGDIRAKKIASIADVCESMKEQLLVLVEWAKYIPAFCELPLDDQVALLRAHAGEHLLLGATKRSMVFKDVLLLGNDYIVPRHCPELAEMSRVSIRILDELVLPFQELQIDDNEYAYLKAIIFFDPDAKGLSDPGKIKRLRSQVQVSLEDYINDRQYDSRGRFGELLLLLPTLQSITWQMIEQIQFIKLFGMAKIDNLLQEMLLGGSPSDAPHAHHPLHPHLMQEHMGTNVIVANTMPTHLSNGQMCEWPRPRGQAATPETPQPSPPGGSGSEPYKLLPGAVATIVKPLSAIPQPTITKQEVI
In short: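 Cells used were human HepG2, transiently carrying GAL4-UAS reporter units read out against exogenous NR-GAL4 chimeras. Reporter transcript levels after 24 h dosing were quantified by fluorescent RT-PCR and capillary electrophoresis.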

[14] = ATG_NF_kB_CIS: Attagene CIS-FACTORIAL HepG2 Assay for human Nuclear Factor Kappa B (NF-kB) (AID 2282991); settings: HepG2 Attagene cis-factorial NF-kB reporter mRNA; actives raise or lower the signal
In short: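 After 24 h compound incubation, transfected HepG2 cells yield total RNA; reporter cDNA is PCR-amplified, end-labelled with 6-FAM, HpaI-digested and analysed on a genetic analyser. Endogenous factor activity, DMSO-referenced bidirectional fit.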

[15] = target: Oxysterols receptor LXR-alpha (Homo sapiens) (UniProt Q13133); experiment: ATG_LXRa_TRANS: Attagene TRANS-FACTORIAL HepG2 Assay for human Liver X Receptor alpha (LXRa) (AID 2282980; active = hit-call score of the fitted dose curve at least 0.9, where 1 is the maximum); settings: HepG2 Attagene TRANS reporter, LXRa transactivation
Sequence of Oxysterols receptor LXR-alpha (Homo sapiens) (Q13133 whole entry, looked up): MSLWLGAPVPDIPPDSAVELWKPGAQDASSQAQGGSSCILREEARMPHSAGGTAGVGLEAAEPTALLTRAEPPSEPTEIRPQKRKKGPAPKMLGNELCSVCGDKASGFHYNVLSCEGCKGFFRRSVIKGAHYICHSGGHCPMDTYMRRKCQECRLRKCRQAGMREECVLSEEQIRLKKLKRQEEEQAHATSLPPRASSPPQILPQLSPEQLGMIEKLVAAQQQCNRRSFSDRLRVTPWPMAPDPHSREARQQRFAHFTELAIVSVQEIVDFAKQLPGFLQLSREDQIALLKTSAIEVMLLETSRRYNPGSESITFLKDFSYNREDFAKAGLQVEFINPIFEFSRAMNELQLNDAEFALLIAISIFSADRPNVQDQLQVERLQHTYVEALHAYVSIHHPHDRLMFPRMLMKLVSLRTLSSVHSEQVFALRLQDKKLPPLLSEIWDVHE
In short: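 Transient HepG2 transfectants, 24 h dosing, RT-PCR/CE mRNA reporter quantitation; gain-of-signal vs DMSO.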

[16] = BSK_3C_TissueFactor: BioMAP Diversity Plus: 3C Assay for Tissue Factor Biomarker Activity (AID 2282997); settings: BioMAP 3C HUVEC, tissue factor biomarker readout; actives raise or lower the signal
In short: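 Values derive from bidirectional curve fitting against DMSO of Tissue Factor ELISA signals, taken 24 h after dosing primary human umbilical vein endothelial cells.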

[17] = BSK_3C_uPAR: BioMAP Diversity Plus: 3C Assay for Urokinase-type plasminogen activator receptor (uPAR) Biomarker Activity (AID 2282998); settings: BioMAP 3C HUVEC, uPAR biomarker ELISA; actives raise or lower the signal
In short: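 Dose primary human umbilical vein endothelial cells, incubate 24 h, measure cell-surface uPAR by ELISA, then fit the signal in both directions against the DMSO negative control.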

[18] = BSK_3C_VCAM1: BioMAP Diversity Plus: 3C Assay for Vascular cell adhesion molecule 1 (VCAM1) Biomarker Activity (AID 2282999); settings: BioMAP 3C HUVEC, VCAM1 ELISA, cytokine-stimulated; actives raise or lower the signal
In short: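 Human umbilical vein endothelial cells were dosed with compound for 24 h, after which cell-surface VCAM-1 was quantified by ELISA. Bidirectional curve fitting used DMSO as negative control and activity baseline.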

[19] = BSK_4H_Eotaxin3: BioMAP Diversity Plus: 4H Assay for Eotaxin 3 Biomarker Activity (AID 2283000); settings: primary human endothelial cells (HUVEC); actives raise or lower the signal
In short: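 Endothelial primary cells (human umbilical vein) exposed to compound for 24 h. ELISA detection of Eotaxin-3.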

Measured: AC50

O=Cc1ccc(F)cc1
not listed: [13] | [14] | [15] | [16] | [17] | [18] | [19]
inactive: all other assays above

CCCCN
not listed: [3] | [4] | [15] | [16] | [17] | [18] | [19]
inactive: all other assays above

CCC(C)CCCC(C)(C)O (stereo not given)
inactive: [1] | [15] | [4] | [6] | [7] | [8] | [9] | [10] | [11] | [12]

NC(N)=NC(=O)c1nc(Cl)c(N)nc1N
inactive: [1] | [2] | [3] | [4] | [5] | [6] | [7] | [9] | [14] | [12]
active: [10] 62.6 µM

CC(O)C(C)O (stereo not given)
not listed: [4] | [6] | [7] | [15] | [16] | [17] | [18] | [19]
inactive: all other assays above

CCCCCCCCCCCCCOS(=O)(=O)O
not listed: [4] | [8] | [13] | [15] | [16] | [17] | [18] | [19]
inactive: all other assays above

Nc1cccc(S(=O)(=O)c2cccc(N)c2)c1
not listed: [5] | [14] | [15] | [16] | [17] | [18] | [19]
inactive: all other assays above

CC(CCO)CCCC(C)(C)O (stereo not given)
inactive: [1] | [2] | [3] | [4] | [7] | [8] | [9] | [14] | [10] | [11]

Cc1ccccc1C=O
not listed: [3] | [6] | [14] | [15] | [16] | [17] | [18] | [19]
inactive: all other assays above

O=S(=O)(O)c1cccc2c(S(=O)(=O)O)cccc12
inactive: [1] | [15] | [3] | [6] | [7] | [9] | [14] | [10] | [11]

C=CC(=O)OCC(O)COc1ccccc1 (stereo not given)
active: [14] 55.7 µM | [10] 26.2 µM
not listed: [4] | [8] | [15] | [16] | [17] | [18] | [19]
inactive: all other assays above

O=CCCc1ccccc1
inactive: [1] | [15] | [3] | [4] | [6] | [7] | [8] | [9] | [14] | [11]
active: [10] 38 µM

O=C(O)c1ccc([N+](=O)[O-])cc1
not listed: [5] | [12] | [15]
inactive: all other assays above

COCCOCCOCCOCCOCCO
not listed: [6] | [8] | [15] | [16] | [17] | [18] | [19]
inactive: all other assays above

CC1CCC(C(C)CS)CC1S (stereo not given)
active: [9] 52.4 µM | [10] 33.4 µM | [11] 26.1 µM | [16] 36.7 µM | [18] 30 µM | [19] 30.3 µM
not listed: [5] | [6] | [12] | [13] | [15]
inactive: all other assays above

CC(C)(COC(=O)c1ccccc1)COC(=O)c1ccccc1
active: [16] 11.4 µM | [17] 34 µM | [19] 29.5 µM
not listed: [12] | [14] | [15]
inactive: all other assays above

CC1(C)[C@H](C(=O)OCc2cccc(Oc3ccccc3)c2)[C@@H]1C=C(Cl)Cl
not listed: [6] | [7] | [14] | [15] | [16] | [17] | [18] | [19]
inactive: all other assays above

c1ccc2[nH]ccc2c1
not listed: [4] | [13] | [14] | [15] | [16] | [17] | [18] | [19]
inactive: all other assays above

COCCCOc1ccnc(CS(=O)c2nc3ccccc3[nH]2)c1C (stereo not given)
active: [2] 27.9 µM | [10] 36.4 µM
not listed: [13] | [14] | [15] | [16] | [17] | [18] | [19]
inactive: all other assays above

CCO[Si](CCCS)(OCC)OCC
not listed: [3] | [4] | [5] | [15] | [16] | [17] | [18] | [19]
inactive: all other assays above
